Data from PubChem BioAssay AID1159580 (chemical genetic matrix, 2015).
The campaign covered roughly 5,500 compounds. About 2,000 (36%) were called active. Roughly 18% stayed inconclusive and do not appear here. Cut-off read from the data, not from the text of the source: active = normalized growth mostly below about 0.91 (no sharp cut-off); inconclusive = no clear call, values can overlap the other calls; inactive = mostly above about 0.92. This is one part of the list.

Assay: chemical genetic growth profiling, strain panel (AID 1159580);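 note: tested at 20 µM; growth read once vehicle control cultures reached saturation at 30 °C; 1 = growth at the plate median or of vehicle wells; lower values mean less growth of the strain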
Settings: growth OD
[1] = S. cerevisiae deletion strains, locus YDL101C, strain DUN1, stronger effect = lower value
[2] = S. cerevisiae deletion strains, locus YHR030C, strain SLT2, stronger effect = lower value
[3] = S. cerevisiae deletion strains, locus YJL095W, strain BCK1, stronger effect = lower value
[4] = S. cerevisiae deletion strains, locus YOR061W, strain CKA2, stronger effect = lower value

Measured: normalized growth

CCC(C)c1ccccc1NC(=O)c1cc2cccc([N+](=O)[O-])c2[nH]1 (configuration not stated)
inactive: S. cerevisiae deletion strains, locus YAR019C, strain CDC15, stronger effect = lower value 0.932 | S. cerevisiae deletion strains, locus YBL105C, strain PKC1, stronger effect = lower value 0.914 | S. cerevisiae deletion strains, locus YBR135W, strain CKS1, stronger effect = lower value 0.912 | S. cerevisiae deletion strains, locus YBR136W, strain MEC1, stronger effect = lower value 0.923 | S. cerevisiae deletion strains, locus YBR160W, strain CDC28, stronger effect = lower value 0.924 | S. cerevisiae deletion strains, locus YDL017W, strain CDC7, stronger effect = lower value 0.928 | S. cerevisiae deletion strains, locus YDL028C, strain MPS1, stronger effect = lower value 0.92 | [1] 0.949 | S. cerevisiae deletion strains, locus YDL108W, strain KIN28, stronger effect = lower value 0.921 | S. cerevisiae deletion strains, locus YDL132W, strain cdc53, stronger effect = lower value 0.896 | S. cerevisiae deletion strains, locus YDL214C, strain PRR2, stronger effect = lower value 0.904 | S. cerevisiae deletion strains, locus YDR052C, strain DBF4, stronger effect = lower value 0.965 | S. cerevisiae deletion strains, locus YDR054C, strain cdc34, stronger effect = lower value 0.957 | S. cerevisiae deletion strains, locus YDR226W, strain ADK1, stronger effect = lower value 0.936 | S. cerevisiae deletion strains, locus YDR477W, strain SNF1, stronger effect = lower value 0.792 | S. cerevisiae deletion strains, locus YER123W, strain YCK3, stronger effect = lower value 0.851 | S. cerevisiae deletion strains, locus YER133W, strain GLC7, stronger effect = lower value 0.893 | S. cerevisiae deletion strains, locus YFL009W, strain cdc4, stronger effect = lower value 0.906 | S. cerevisiae deletion strains, locus YFL029C, strain CAK1, stronger effect = lower value 0.925 | S. cerevisiae deletion strains, locus YFR003C, strain YPI1, stronger effect = lower value 0.93 | S. cerevisiae deletion strains, locus YFR019W, strain FAB1, stronger effect = lower value 0.978 | S. cerevisiae deletion strains, locus YFR028C, strain CDC14, stronger effect = lower value 0.967 | S. cerevisiae deletion strains, locus YGR040W, strain KSS1, stronger effect = lower value 0.826 | S. cerevisiae deletion strains, locus YGR052W, strain FMP48, stronger effect = lower value 0.867 | S. cerevisiae deletion strains, locus YGR092W, strain DBF2, stronger effect = lower value 0.7 | S. cerevisiae deletion strains, locus YHR082C, strain KSP1, stronger effect = lower value 0.905 | S. cerevisiae deletion strains, locus YHR205W, strain SCH9, stronger effect = lower value 0.964 | S. cerevisiae deletion strains, locus YIL147C, strain SLN1, stronger effect = lower value 0.916 | S. cerevisiae deletion strains, locus YJL128C, strain PBS2, stronger effect = lower value 0.994 | S. cerevisiae deletion strains, locus YJL157C, strain FAR1, stronger effect = lower value 0.884 | S. cerevisiae deletion strains, locus YJR016C, strain ILV3, stronger effect = lower value 0.911 | S. cerevisiae deletion strains, locus YJR066W, strain TOR1 (second series), stronger effect = lower value 0.905 | S. cerevisiae deletion strains, locus YJR066W, strain TOR1, stronger effect = lower value 0.767 | S. cerevisiae deletion strains, locus YKL048C, strain ELM1, stronger effect = lower value 0.912 | S. cerevisiae deletion strains, locus YKL067W, strain YNK1, stronger effect = lower value 0.897 | S. cerevisiae deletion strains, locus YKL101W, strain HSL1, stronger effect = lower value 0.83 | S. cerevisiae deletion strains, locus YKL193C, strain SDS22, stronger effect = lower value 0.92 | S. cerevisiae deletion strains, locus YKL203C, strain TOR2, stronger effect = lower value 0.783 | S. cerevisiae deletion strains, locus YLR133W, strain CKI1, stronger effect = lower value 0.902 | S. cerevisiae deletion strains, locus YLR403W, strain SFP1, stronger effect = lower value 0.859 | S. cerevisiae deletion strains, locus YML070W, strain DAK1, stronger effect = lower value 0.846 | S. cerevisiae deletion strains, locus YMR001C, strain CDC5, stronger effect = lower value 0.917 | S. cerevisiae deletion strains, locus YMR205C, strain PFK2 (second series), stronger effect = lower value 0.894 | S. cerevisiae deletion strains, locus YMR277W, strain FCP1, stronger effect = lower value 0.921 | S. cerevisiae deletion strains, locus YNL006W, strain LST8, stronger effect = lower value 0.915 | S. cerevisiae deletion strains, locus YNL020C, strain ARK1, stronger effect = lower value 0.905 | S. cerevisiae deletion strains, locus YNL161W, strain CBK1, stronger effect = lower value 0.924 | S. cerevisiae deletion strains, locus YNL183C, strain NPR1, stronger effect = lower value 0.774 | S. cerevisiae deletion strains, locus YNL207W, strain RIO2, stronger effect = lower value 0.905 | S. cerevisiae deletion strains, locus YNL222W, strain SSU72, stronger effect = lower value 0.917 | S. cerevisiae deletion strains, locus YNL307C, strain MCK1 (second series), stronger effect = lower value 0.826 | S. cerevisiae deletion strains, locus YOL078W, strain AVO1, stronger effect = lower value 0.924 | S. cerevisiae deletion strains, locus YOL136C, strain PFK27, stronger effect = lower value 0.869 | [4] 0.818 | S. cerevisiae deletion strains, locus YOR119C, strain RIO1, stronger effect = lower value 0.805 | S. cerevisiae deletion strains, locus YOR231W, strain MKK1, stronger effect = lower value 0.631 | S. cerevisiae deletion strains, locus YOR329C, strain SCD5, stronger effect = lower value 0.917 | S. cerevisiae deletion strains, locus YPL031C, strain PHO85, stronger effect = lower value 0.832 | S. cerevisiae deletion strains, locus YPL153C, strain RAD53, stronger effect = lower value 0.723 | S. cerevisiae deletion strains, locus YPL204W, strain HRR25, stronger effect = lower value 0.834 | S. cerevisiae deletion strains, locus YPL209C, strain IPL1, stronger effect = lower value 0.921 | S. cerevisiae deletion strains, locus YPR025C, strain CCL1, stronger effect = lower value 0.919 | S. cerevisiae deletion strains, locus YPR106W, strain ISR1, stronger effect = lower value 0.958 | S. cerevisiae deletion strains, locus YPR111W, strain DBF20, stronger effect = lower value 0.99 | S. cerevisiae deletion strains, strain NNK1, stronger effect = lower value 0.945 | S. cerevisiae deletion strains, strain TSCII, stronger effect = lower value 0.911
active: [2] 0.543 | S. cerevisiae deletion strains, locus YHR079C, strain IRE1, stronger effect = lower value 0.219 | [3] 0.266 | S. cerevisiae deletion strains, locus YLR113W, strain HOG1, stronger effect = lower value 0.656 | S. cerevisiae deletion strains, locus YPL256C, strain CLN2, stronger effect = lower value 0.785

O=C(O)c1cc(=O)c2cc(Cl)ccc2[nH]1
inactive: S. cerevisiae deletion strains, locus YAL013W, strain DEP1, stronger effect = lower value 0.985 | S. cerevisiae deletion strains, locus YBR021W, strain FUR4, stronger effect = lower value 1.03 | S. cerevisiae deletion strains, locus YBR229C, strain ROT2, stronger effect = lower value 1.01 | S. cerevisiae deletion strains, locus YCL029C, strain bik1, stronger effect = lower value 1.01 | S. cerevisiae deletion strains, locus YDL035C, strain GPR1, stronger effect = lower value 1 | S. cerevisiae deletion strains, locus YDL074C, strain BRE1, stronger effect = lower value 0.972 | [1] 1 | S. cerevisiae deletion strains, locus YDL134C, strain PPH21, stronger effect = lower value 1 | S. cerevisiae deletion strains, locus YDL185W, strain tfp1, stronger effect = lower value 1 | S. cerevisiae deletion strains, locus YDL192W, strain arf1, stronger effect = lower value 1.01 | S. cerevisiae deletion strains, locus YDR101C, strain arx1, stronger effect = lower value 1.01 | S. cerevisiae deletion strains, locus YDR150W, strain NUM1, stronger effect = lower value 1.01 | S. cerevisiae deletion strains, locus YDR162C, strain NBP2, stronger effect = lower value 0.988 | S. cerevisiae deletion strains, locus YDR318W, strain mcm21, stronger effect = lower value 1.03 | S. cerevisiae deletion strains, locus YDR388W, stronger effect = lower value 1.01 | S. cerevisiae deletion strains, locus YDR502C, strain sam2, stronger effect = lower value 1 | S. cerevisiae deletion strains, locus YEL061C, strain CIN8, stronger effect = lower value 1 | S. cerevisiae deletion strains, locus YER110C, stronger effect = lower value 1 | S. cerevisiae deletion strains, locus YER155C, strain BEM2, stronger effect = lower value 0.995 | S. cerevisiae deletion strains, locus YER167W, strain BCK2, stronger effect = lower value 1.02 | S. cerevisiae deletion strains, locus YGL078C, strain dbp3, stronger effect = lower value 1 | S. cerevisiae deletion strains, locus YGL086W, strain mad1, stronger effect = lower value 1.01 | S. cerevisiae deletion strains, locus YGL248W, strain PDE1, stronger effect = lower value 1.02 | S. cerevisiae deletion strains, locus YGR078C, strain PAC10, stronger effect = lower value 0.995 | S. cerevisiae deletion strains, locus YGR135W, strain pre9, stronger effect = lower value 0.994 | S. cerevisiae deletion strains, locus YGR229C, strain SMI1, stronger effect = lower value 0.972 | S. cerevisiae deletion strains, locus YGR252W, strain gcn5, stronger effect = lower value 1.04 | [2] 1 | S. cerevisiae deletion strains, locus YHR079C, strain IRE1 (second series), stronger effect = lower value 1.02 | S. cerevisiae deletion strains, locus YHR094C, strain hxt1, stronger effect = lower value 1.01 | S. cerevisiae deletion strains, locus YHR129C, strain ARP1, stronger effect = lower value 1.02 | S. cerevisiae deletion strains, locus YHR200W, strain rpn10, stronger effect = lower value 1.01 | S. cerevisiae deletion strains, locus YIL066C, strain RNR3, stronger effect = lower value 0.997 | S. cerevisiae deletion strains, locus YIL073C, strain SPO22, stronger effect = lower value 1.08 | S. cerevisiae deletion strains, locus YIL125W, strain kgd1, stronger effect = lower value 1.01 | S. cerevisiae deletion strains, locus YIR030C, strain dcg1, stronger effect = lower value 1.01 | [3] 0.994 | S. cerevisiae deletion strains, locus YJL134W, strain LCB3, stronger effect = lower value 1.01 | S. cerevisiae deletion strains, locus YJL168C, strain set2, stronger effect = lower value 1 | S. cerevisiae deletion strains, locus YJL187C, strain SWE1 (second series), stronger effect = lower value 1.01 | S. cerevisiae deletion strains, locus YJR043C, strain POL32, stronger effect = lower value 1.01 | S. cerevisiae deletion strains, locus YJR075W, strain HOC1, stronger effect = lower value 0.983 | S. cerevisiae deletion strains, locus YKL009W, strain mrt4, stronger effect = lower value 1.03 | S. cerevisiae deletion strains, locus YKL068W, stronger effect = lower value 0.996 | S. cerevisiae deletion strains, locus YKL085W, strain MDH1 (second series), stronger effect = lower value 1.02 | S. cerevisiae deletion strains, locus YKL085W, strain MDH1, stronger effect = lower value 1.02 | S. cerevisiae deletion strains, locus YKL190W, strain CNB1, stronger effect = lower value 1 | S. cerevisiae deletion strains, locus YKR001C, strain vps1, stronger effect = lower value 1.01 | S. cerevisiae deletion strains, locus YLR039C, strain RIC1, stronger effect = lower value 1.02 | S. cerevisiae deletion strains, locus YLR058C, strain SHM2, stronger effect = lower value 1.01 | S. cerevisiae deletion strains, locus YLR102C, strain apc9, stronger effect = lower value 1.01 | S. cerevisiae deletion strains, locus YLR262C, strain YPT6, stronger effect = lower value 1.01 | S. cerevisiae deletion strains, locus YLR268W, strain sec22, stronger effect = lower value 1.01 | S. cerevisiae deletion strains, locus YLR330W, strain CHS5, stronger effect = lower value 1 | S. cerevisiae deletion strains, locus YLR342W, strain FKS1 (second series), stronger effect = lower value 1.08 | S. cerevisiae deletion strains, locus YLR371W, strain rom2, stronger effect = lower value 1.02 | S. cerevisiae deletion strains, locus YLR418C, strain cdc73, stronger effect = lower value 0.984 | S. cerevisiae deletion strains, locus YML016C, strain PPZ1, stronger effect = lower value 1 | S. cerevisiae deletion strains, locus YML032C, strain rad52, stronger effect = lower value 1.02 | S. cerevisiae deletion strains, locus YML124C, strain tub3, stronger effect = lower value 1 | S. cerevisiae deletion strains, locus YMR078C, strain ctf18, stronger effect = lower value 1.02 | S. cerevisiae deletion strains, locus YMR223W, strain ubp8, stronger effect = lower value 1.03 | S. cerevisiae deletion strains, locus YMR263W, strain SAP30, stronger effect = lower value 1 | S. cerevisiae deletion strains, locus YMR307W, strain GAS1, stronger effect = lower value 1.03 | S. cerevisiae deletion strains, locus YNL067W, strain RPL9B, stronger effect = lower value 0.994 | S. cerevisiae deletion strains, locus YNL128W, strain TEP1, stronger effect = lower value 0.951 | S. cerevisiae deletion strains, locus YNL153C, strain GIM3, stronger effect = lower value 0.999 | S. cerevisiae deletion strains, locus YNL233W, strain BNI4, stronger effect = lower value 1.01 | S. cerevisiae deletion strains, locus YNL250W, strain rad50, stronger effect = lower value 1.01 | S. cerevisiae deletion strains, locus YNL271C, strain bni1, stronger effect = lower value 1 | S. cerevisiae deletion strains, locus YNL298W, strain CLA4, stronger effect = lower value 1.01 | S. cerevisiae deletion strains, locus YNL307C, strain MCK1, stronger effect = lower value 1.03 | S. cerevisiae deletion strains, locus YNL322C, strain KRE1, stronger effect = lower value 0.998 | S. cerevisiae deletion strains, locus YNR052C, strain pop2, stronger effect = lower value 1.01 | S. cerevisiae deletion strains, locus YOL006C, strain TOP1, stronger effect = lower value 1.03 | S. cerevisiae deletion strains, locus YOL012C, strain htz1 1.31 | S. cerevisiae deletion strains, locus YOL147C, strain pex11, stronger effect = lower value 1.01 | [4] 1 | S. cerevisiae deletion strains, locus YOR069W, strain VPS5, stronger effect = lower value 1.01 | S. cerevisiae deletion strains, locus YOR136W, strain idh2, stronger effect = lower value 1.01 | S. cerevisiae deletion strains, locus YOR144C, strain elg1, stronger effect = lower value 1 | S. cerevisiae deletion strains, locus YOR184W, strain ser1, stronger effect = lower value 1.06 | S. cerevisiae deletion strains, locus YOR316C, strain cot1, stronger effect = lower value 1.01 | S. cerevisiae deletion strains, locus YPL055C, strain LGE1, stronger effect = lower value 0.967 | S. cerevisiae deletion strains, locus YPL241C, strain CIN2, stronger effect = lower value 1 | S. cerevisiae deletion strains, locus YPR119W, strain clb2, stronger effect = lower value 1 | S. cerevisiae deletion strains, locus YPR141C, strain kar3, stronger effect = lower value 1.01 | S. cerevisiae deletion strains, locus YPR163C, strain tif3, stronger effect = lower value 1.01 | S. cerevisiae deletion strains, locus YPR167C, strain met16, stronger effect = lower value 1 | S. cerevisiae deletion strains, strain wtn01, stronger effect = lower value 1.01 | S. cerevisiae strains, strain wild type, stronger effect = lower value 0.988
